Reference: PubChem BioAssay (Tox21)
Where “and” joins values, the source holds several entries; their conditions need not be identical. Identical values can stand only once. Results filed as inconclusive are left out. A call without a number means that no potency is given here. More than one record can exist for a structure, and the calls need not agree. Calls of active or inactive are those of the source. Unless noted, the call rests on the fitted dose curve; in most records, active means well fitted curve in the direction sought with a large enough effect in the repeat runs; inconclusive means weak or mixed curves; inactive means no such curve, though single readings can be large; an effect the other way counts as inactive or inconclusive.

Tests used:
[1] = qHTS assay for small molecule agonists of the p53 signaling pathway - cell viability (AID 651633; calls by dose curve; further: nearly all actives have a fitted effect of over 30% in size; further: potency means the concentration at half of the fitted maximal effect)
Summary of the method: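 p53RE-bla cells, seeded at 4,000 per well and rested 5 h at 37 C/5% CO2, received compounds in DMSO for 16 h at 37 C. CellTiter-Glo was then added, and luminescence was read after 30 min at room temperature to gauge cytotoxicity.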

[2] = qHTS assay for small molecules that induce genotoxicity in human embryonic kidney cells expressing luciferase-tagged ATAD5 - cell viability (AID 651634; calls by dose curve; further: nearly all actives have a fitted effect of over 25% in size; further: potency means the concentration at half of the fitted maximal effect)
Summary of the method: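 15.5 hr compound or vehicle exposure of HEK293T cells expressing luciferase-tagged ATAD5 at 37C; live-cell protease activity is read by fluorescence after 30 min of CellTiter-Fluor.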

[3] = qHTS assay for small molecule disruptors of the mitochondrial membrane potential - cell viability (AID 720634; calls by dose curve;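 further: human HepG2 liver cancer cells; series mostly up to about 83 µM; nearly all actives have a fitted effect of over 20% in size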)
Summary of the method: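 In this qHTS format, HepG2 cells plated overnight were pinned with compound, incubated 1 hr, and assayed for ATP luminescence with CellTiter-Glo after m-MPI dye addition.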

[4] = qHTS assay to test for compound auto fluorescence at 590 nm (red) in HepG2 cells (AID 720674)
Summary of the method: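 Compound auto-fluorescence is scored relative to Rose Bengal sodium, measured at 540/590 nm in live HepG2 cultures after 1 hr compound contact (37 C, 5% CO2).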

[5] = qHTS assay to test for compound auto fluorescence at 535 nm (green) in HepG2 cells (AID 720675)
[6] = qHTS assay to test for compound auto fluorescence at 460 nm (blue) in HEK293 cells (AID 720678)
Summary of the method: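 HEK293, 2,000 cells/well, 10% dialyzed FBS; attach 4-5 hr 37C; pin compound or DMSO; o/n 37C/5% CO2; fluorescence 405/460 nm; triamterene-equivalent units.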

[7] = qHTS assay to test for compound auto fluorescence at 590 nm (red) in HEK293 cells (AID 720679)
Summary of the method: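 Intensity at 540nm excitation and 590nm emission is reported as Rose Bengal sodium-equivalent autofluorescence. Measurements followed overnight exposure (37C, 5% CO2) of HEK293 cells, 2,000 per well, to 23 nL compound.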

[8] = qHTS assay to test for compound auto fluorescence at 535 nm (green) in HEK293 cells (AID 720680)
[9] = qHTS assay to test for compound auto fluorescence at 460 nm (blue) in HEK293 cell free culture (AID 720681)
Summary of the method: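 Test compounds were pinned into cell-free culture medium (DMEM with 10% FBS) and fluorescence was read directly at Ex/Em 405/460 nm. Signals were expressed as fluorescence equivalents of triamterene, with DMSO vehicle as control.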

[10] = qHTS assay to test for compound auto fluorescence at 590 nm (red) in HEK293 cell free culture (AID 720683)
Summary of the method: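 Tox21 10K library compounds were pinned into cell-free DMEM with 10% FBS and fluorescence was read at excitation 540 nm. Activity is expressed as Rose Bengal sodium equivalency.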

[11] = qHTS assay to test for compound auto fluorescence at 590 nm (red) in HepG2 cell free culture (AID 720684)
Summary of the method: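 Ex 540 / Em 590 nm read of compound in cell-free MEM (10% FBS). Rose Bengal sodium reference.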

[12] = qHTS assay to test for compound auto fluorescence at 460 nm (blue) in HepG2 cell free culture (AID 720685)
Summary of the method: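 Cell-free plates of MEM plus 10% FBS received 23 nL compound or DMSO vehicle; blue-channel (405/460 nm) intensity scored against triamterene as reference fluorophore.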

[13] = qHTS assay to test for compound auto fluorescence at 535 nm (green) in HepG2 cell free culture (AID 720686)
[14] = qHTS assay to test for compound auto fluorescence at 460 nm (blue) in HepG2 cells (AID 720687)
Summary of the method: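 Cells (2,000/well in MEM with 10% FBS) attached overnight at 37 C, then were exposed to compound or DMSO for 1 hr at 37 C, 5% CO2. Fluorescence read at Ex/Em 405/460 nm, expressed as triamterene-equivalent signal.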

[15] = qHTS assay for small molecules that induce genotoxicity in human embryonic kidney cells expressing luciferase-tagged ATAD5 (AID 651632); further: nearly all actives have a fitted effect of over 15% in size
Summary of the method: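 Concentration-response screen for ATAD5 upregulation in HEK293T luciferase reporter cells; 16 hr treatment at 37C, then luminescence after 30 min with Amplite at room temperature.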

[16] = qHTS assay to test for compound auto fluorescence at 535 nm (green) in HEK293 cell free culture (AID 720682)
Summary of the method: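 Steps: dispense DMEM/10% FBS into empty wells; pin in compound or DMSO; measure fluorescence at 485/535 nm. Values are fluorescein equivalents.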

[17] = biological target: Glucocorticoid receptor (Homo sapiens) (UniProt P04150); assay: qHTS assay to identify small molecule agonists of the glucocorticoid receptor (GR) signaling pathway (AID 720691; active means well fitted activation curve with a large enough effect in the signal ratio in the repeat runs, not every such curve was filed as active; the % refers to the signal ratio)
Glucocorticoid receptor (Homo sapiens), sequence (P04150 whole entry, looked up): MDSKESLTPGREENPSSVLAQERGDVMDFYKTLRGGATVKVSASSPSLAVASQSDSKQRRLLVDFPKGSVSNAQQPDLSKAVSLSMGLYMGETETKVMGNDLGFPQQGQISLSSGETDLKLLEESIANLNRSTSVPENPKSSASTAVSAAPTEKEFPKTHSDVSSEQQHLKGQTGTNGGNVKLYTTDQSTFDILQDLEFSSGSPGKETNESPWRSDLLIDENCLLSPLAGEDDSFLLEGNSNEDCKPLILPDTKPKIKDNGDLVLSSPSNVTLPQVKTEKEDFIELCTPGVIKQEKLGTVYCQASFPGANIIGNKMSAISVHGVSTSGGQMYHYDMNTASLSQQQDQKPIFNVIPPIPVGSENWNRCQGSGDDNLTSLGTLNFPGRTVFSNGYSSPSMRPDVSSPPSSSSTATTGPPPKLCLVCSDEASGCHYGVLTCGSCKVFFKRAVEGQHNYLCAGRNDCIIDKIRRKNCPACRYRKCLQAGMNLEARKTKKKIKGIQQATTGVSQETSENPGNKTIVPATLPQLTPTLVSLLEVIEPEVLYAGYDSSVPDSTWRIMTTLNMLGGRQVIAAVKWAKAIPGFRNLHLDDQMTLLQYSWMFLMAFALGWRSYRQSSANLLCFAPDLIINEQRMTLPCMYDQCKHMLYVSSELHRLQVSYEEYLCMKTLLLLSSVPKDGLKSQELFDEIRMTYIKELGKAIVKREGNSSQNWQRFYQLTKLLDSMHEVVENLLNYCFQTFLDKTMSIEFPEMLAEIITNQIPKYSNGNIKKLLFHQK
Summary of the method: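 Measures GR pathway activation through a GRE-beta-lactamase reporter stably integrated in HeLa cells, with 18 h compound treatment at 37 C and fluorescence detection using a FRET substrate.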

[18] = biological target: Glucocorticoid receptor (Homo sapiens) (UniProt P04150); assay: qHTS assay to identify small molecule antagonists of the glucocorticoid receptor (GR) signaling pathway (AID 720692; active means well fitted inhibition curve with a large enough effect in the signal ratio in the repeat runs, not every such curve was filed as active; the % refers to the signal ratio; further: potency means the concentration at half of the fitted maximal effect)
Summary of the method: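 Tox21 10K library screened in concentration-response for blockade of dexamethasone (5 nM final)-induced GRE-bla reporter activity in HeLa cells; 18 h treatment, fluorescence read.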

[19] = qHTS assay for small molecule disruptors of the mitochondrial membrane potential (AID 720635)
Summary of the method: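 HepG2 cells (2,000/well) attached overnight at 37C, then took compound for 1 hr at 37C, 5% CO2. Mito-MPS dye was added for 30 min; fluorescence was read at 490/535 nm (monomers) and 540/590 nm (aggregates).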

**Q.** Which Potency [1] does the source give for C/C=C/C=C/C(=O)O here?
**A.** inactive

**Q.** What about the Potency [2] of the same compound?
**A.** inactive

**Q.** And the Potency [3]?
**A.** inactive

**Q.** What about the Potency [4] of the same compound?
**A.** inactive

**Q.** What about the Potency [5] of the same compound?
**A.** inactive

**Q.** What about the Potency [6] of the same compound?
**A.** inactive

**Q.** And the Potency [7]?
**A.** inactive

**Q.** And the Potency [8]?
**A.** inactive

**Q.** What about the Potency [9] of the same compound?
**A.** inactive

**Q.** What about the Potency [10] of the same compound?
**A.** inactive

**Q.** What about the Potency [11] of the same compound?
**A.** inactive

**Q.** What about the Potency [12] of the same compound?
**A.** inactive

**Q.** What about the Potency [13] of the same compound?
**A.** inactive

**Q.** What about the Potency [14] of the same compound?
**A.** inactive

**Q.** Which results are given for C1CCC(C(CC2CCCCN2)C2CCCCC2)CC1 (stereo unspecified)?
**A.** Potency [15]: inactive; Potency [1]: 23.7 µM (active); Potency [2]: 26.6 µM (active); Potency [4]: inactive; Potency [5]: inactive; Potency [6]: inactive; Potency [7]: inactive; Potency [8]: inactive; Potency [9]: inactive; Potency [16]: inactive; Potency [10]: inactive; Potency [11]: inactive; Potency [12]: inactive; Potency [13]: inactive; Potency [14]: inactive

**Q.** Which results are given for CCCCCCc1ccc(O)cc1O?
**A.** Potency [15]: inactive; Potency [1]: inactive and 54.6 µM (active) and 61.1 µM (active); Potency [2]: inactive; Potency [4]: inactive; Potency [5]: inactive; Potency [6]: inactive; Potency [7]: inactive; Potency [8]: inactive; Potency [9]: inactive; Potency [16]: inactive; Potency [10]: inactive; Potency [11]: inactive; Potency [12]: inactive; Potency [13]: inactive; Potency [14]: inactive; Potency [17]: inactive; Potency [18]: inactive and 49 µM (active)

**Q.** With Cc1cccc(C)c1 as the compound, how does the Potency [15] read?
**A.** inactive

**Q.** What about the Potency [1] of the same compound?
**A.** inactive

**Q.** And the Potency [2]?
**A.** inactive

**Q.** What about the Potency [3] of the same compound?
**A.** inactive

**Q.** What about the Potency [4] of the same compound?
**A.** inactive

**Q.** And the Potency [5]?
**A.** inactive

**Q.** And the Potency [6]?
**A.** inactive

**Q.** And the Potency [7]?
**A.** inactive

**Q.** What about the Potency [8] of the same compound?
**A.** inactive

**Q.** And the Potency [9]?
**A.** inactive

**Q.** And the Potency [10]?
**A.** inactive

**Q.** And the Potency [11]?
**A.** inactive

**Q.** And the Potency [12]?
**A.** inactive

**Q.** What about the Potency [13] of the same compound?
**A.** inactive

**Q.** And the Potency [14]?
**A.** inactive

**Q.** And the Potency [17]?
**A.** inactive

**Q.** What about the Potency [18] of the same compound?
**A.** inactive

**Q.** With CC(=O)CC(c1ccccc1)c1c(O)c2ccccc2oc1=O (stereo unspecified) as the compound, how does the Potency [2] read?
**A.** inactive

**Q.** And the Potency [3]?
**A.** inactive

**Q.** What about the Potency [4] of the same compound?
**A.** inactive

**Q.** What about the Potency [5] of the same compound?
**A.** inactive

**Q.** And the Potency [6]?
**A.** inactive

**Q.** What about the Potency [7] of the same compound?
**A.** inactive

**Q.** What about the Potency [8] of the same compound?
**A.** inactive

**Q.** And the Potency [9]?
**A.** inactive

**Q.** What about the Potency [10] of the same compound?
**A.** inactive

**Q.** What about the Potency [11] of the same compound?
**A.** inactive

**Q.** And the Potency [12]?
**A.** inactive

**Q.** And the Potency [13]?
**A.** inactive

**Q.** What about the Potency [14] of the same compound?
**A.** inactive

**Q.** Which Potency [3] does the source give for CC(C)c1c(C(=O)Nc2ccccc2)c(-c2ccccc2)c(-c2ccc(F)cc2)n1CC[C@@H](O)C[C@@H](O)CC(=O)O here?
**A.** inactive

**Q.** And the Potency [4]?
**A.** inactive

**Q.** What about the Potency [5] of the same compound?
**A.** inactive

**Q.** What about the Potency [6] of the same compound?
**A.** inactive

**Q.** What about the Potency [7] of the same compound?
**A.** inactive

**Q.** And the Potency [8]?
**A.** inactive

**Q.** And the Potency [9]?
**A.** inactive

**Q.** What about the Potency [10] of the same compound?
**A.** inactive

**Q.** What about the Potency [11] of the same compound?
**A.** inactive

**Q.** And the Potency [12]?
**A.** inactive

**Q.** What about the Potency [13] of the same compound?
**A.** inactive

**Q.** What about the Potency [14] of the same compound?
**A.** inactive

**Q.** What about the Potency [17] of the same compound?
**A.** inactive

**Q.** Which results are given for O=C1NC(=O)C(c2ccccc2)(c2ccccc2)N1?
**A.** Potency [15]: inactive; Potency [2]: inactive; Potency [3]: inactive; Potency [19]: inactive; Potency [4]: inactive; Potency [5]: inactive; Potency [6]: inactive; Potency [7]: inactive; Potency [8]: inactive; Potency [9]: inactive; Potency [10]: inactive; Potency [11]: inactive; Potency [12]: inactive; Potency [13]: inactive; Potency [14]: inactive; Potency [17]: inactive; Potency [18]: inactive

**Q.** With CCN(Cc1c(F)cccc1Cl)c1c([N+](=O)[O-])cc(C(F)(F)F)cc1[N+](=O)[O-] as the compound, how does the Potency [15] read?
**A.** inactive

**Q.** And the Potency [2]?
**A.** inactive

**Q.** What about the Potency [3] of the same compound?
**A.** inactive

**Q.** And the Potency [4]?
**A.** inactive

**Q.** And the Potency [5]?
**A.** inactive

**Q.** And the Potency [6]?
**A.** inactive

**Q.** What about the Potency [7] of the same compound?
**A.** inactive

**Q.** What about the Potency [8] of the same compound?
**A.** inactive

**Q.** And the Potency [9]?
**A.** inactive

**Q.** And the Potency [16]?
**A.** inactive

**Q.** What about the Potency [10] of the same compound?
**A.** inactive

**Q.** What about the Potency [11] of the same compound?
**A.** inactive

**Q.** And the Potency [12]?
**A.** inactive

**Q.** What about the Potency [13] of the same compound?
**A.** inactive

**Q.** What about the Potency [14] of the same compound?
**A.** inactive
